Measurements as given in the supplement of paper PMC10849652.
The full data set covers some 7,900 targets. This sample favours those with a hit. About 0.6% of all pairs of compound and target were hits.

compound: c1cn2cc(-c3ccc4cn[nH]c4c3)nc(Nc3ccc(N4CCOCC4)cc3)c2n1 [entospletinib]; test: log2 fold change, soluble protein after heating vs DMSO (PISA); higher = thermal stabilisation; K562 cells, 10 uM, 30 min; active = over 0.2 and 3.5 SD of the protein, either way, in both replicates (recomputed)
Method in brief: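 Quantification of soluble protein used TMTpro 16plex LC-MS/MS, with channel sums equalised. Samples were the supernatant after 21,000xg for 90 min of pooled aliquots from K562 cells (2×10^6 cells/mL) treated with 10 μM compound for 30 min, heated for 3 min over 48°C-58°C, and extracted in PBS with 0.5% NP-40 at 4°C. Values, from duplicates, describe thermal stability against control samples on a log2 fold-change scale.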

UniProt P33947, sequence (P33947 whole entry, looked up): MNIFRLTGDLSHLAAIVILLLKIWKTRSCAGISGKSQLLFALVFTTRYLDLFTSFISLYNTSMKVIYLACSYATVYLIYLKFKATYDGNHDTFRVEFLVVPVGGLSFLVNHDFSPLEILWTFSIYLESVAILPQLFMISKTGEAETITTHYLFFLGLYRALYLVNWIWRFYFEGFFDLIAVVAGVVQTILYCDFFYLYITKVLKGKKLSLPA
UniProt P49137, sequence (P49137 whole entry, looked up): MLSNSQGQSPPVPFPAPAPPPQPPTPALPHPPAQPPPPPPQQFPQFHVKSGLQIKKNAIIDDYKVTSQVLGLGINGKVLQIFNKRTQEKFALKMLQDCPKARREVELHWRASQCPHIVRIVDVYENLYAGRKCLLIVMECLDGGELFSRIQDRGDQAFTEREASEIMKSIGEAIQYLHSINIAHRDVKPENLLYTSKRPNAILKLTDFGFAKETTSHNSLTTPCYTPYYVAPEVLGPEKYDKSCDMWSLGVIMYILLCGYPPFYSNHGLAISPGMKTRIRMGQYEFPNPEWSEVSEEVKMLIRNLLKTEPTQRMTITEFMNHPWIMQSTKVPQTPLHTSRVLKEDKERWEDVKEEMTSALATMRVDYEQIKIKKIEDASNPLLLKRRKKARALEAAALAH
UniProt O94889, sequence (O94889 whole entry, looked up): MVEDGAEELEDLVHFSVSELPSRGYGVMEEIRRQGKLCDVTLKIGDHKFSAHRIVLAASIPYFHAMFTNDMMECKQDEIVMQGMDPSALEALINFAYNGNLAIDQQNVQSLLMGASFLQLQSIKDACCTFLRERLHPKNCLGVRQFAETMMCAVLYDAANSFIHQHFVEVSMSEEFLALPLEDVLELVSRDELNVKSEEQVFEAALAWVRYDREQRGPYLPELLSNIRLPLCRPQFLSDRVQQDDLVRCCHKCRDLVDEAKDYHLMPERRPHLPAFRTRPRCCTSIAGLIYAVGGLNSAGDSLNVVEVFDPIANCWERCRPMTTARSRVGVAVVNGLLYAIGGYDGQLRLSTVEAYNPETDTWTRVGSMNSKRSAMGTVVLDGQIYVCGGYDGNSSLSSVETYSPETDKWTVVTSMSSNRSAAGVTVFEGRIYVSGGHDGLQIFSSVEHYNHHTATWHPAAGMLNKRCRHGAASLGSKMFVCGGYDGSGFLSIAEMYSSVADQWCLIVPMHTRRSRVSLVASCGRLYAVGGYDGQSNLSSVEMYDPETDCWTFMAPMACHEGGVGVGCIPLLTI
UniProt P22692, sequence (P22692 whole entry, looked up): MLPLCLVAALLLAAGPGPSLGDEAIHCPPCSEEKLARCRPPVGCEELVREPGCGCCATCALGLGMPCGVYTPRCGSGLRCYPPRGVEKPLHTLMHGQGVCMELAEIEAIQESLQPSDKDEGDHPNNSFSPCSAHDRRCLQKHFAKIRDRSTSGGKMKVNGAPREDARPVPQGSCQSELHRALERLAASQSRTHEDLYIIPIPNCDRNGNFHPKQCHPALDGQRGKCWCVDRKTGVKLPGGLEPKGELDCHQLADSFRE
UniProt Q8NE86, sequence (Q8NE86 whole entry, looked up): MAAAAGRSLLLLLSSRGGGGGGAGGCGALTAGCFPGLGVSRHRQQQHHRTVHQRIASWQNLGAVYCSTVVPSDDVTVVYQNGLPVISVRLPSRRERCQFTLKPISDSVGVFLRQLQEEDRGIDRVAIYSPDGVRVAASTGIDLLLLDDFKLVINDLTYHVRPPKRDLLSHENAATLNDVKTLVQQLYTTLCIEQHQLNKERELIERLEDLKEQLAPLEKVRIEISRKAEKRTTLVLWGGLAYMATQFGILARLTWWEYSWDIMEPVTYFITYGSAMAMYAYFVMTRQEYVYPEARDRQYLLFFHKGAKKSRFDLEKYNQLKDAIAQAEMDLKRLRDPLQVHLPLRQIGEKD
UniProt O95819, sequence (O95819 whole entry, looked up): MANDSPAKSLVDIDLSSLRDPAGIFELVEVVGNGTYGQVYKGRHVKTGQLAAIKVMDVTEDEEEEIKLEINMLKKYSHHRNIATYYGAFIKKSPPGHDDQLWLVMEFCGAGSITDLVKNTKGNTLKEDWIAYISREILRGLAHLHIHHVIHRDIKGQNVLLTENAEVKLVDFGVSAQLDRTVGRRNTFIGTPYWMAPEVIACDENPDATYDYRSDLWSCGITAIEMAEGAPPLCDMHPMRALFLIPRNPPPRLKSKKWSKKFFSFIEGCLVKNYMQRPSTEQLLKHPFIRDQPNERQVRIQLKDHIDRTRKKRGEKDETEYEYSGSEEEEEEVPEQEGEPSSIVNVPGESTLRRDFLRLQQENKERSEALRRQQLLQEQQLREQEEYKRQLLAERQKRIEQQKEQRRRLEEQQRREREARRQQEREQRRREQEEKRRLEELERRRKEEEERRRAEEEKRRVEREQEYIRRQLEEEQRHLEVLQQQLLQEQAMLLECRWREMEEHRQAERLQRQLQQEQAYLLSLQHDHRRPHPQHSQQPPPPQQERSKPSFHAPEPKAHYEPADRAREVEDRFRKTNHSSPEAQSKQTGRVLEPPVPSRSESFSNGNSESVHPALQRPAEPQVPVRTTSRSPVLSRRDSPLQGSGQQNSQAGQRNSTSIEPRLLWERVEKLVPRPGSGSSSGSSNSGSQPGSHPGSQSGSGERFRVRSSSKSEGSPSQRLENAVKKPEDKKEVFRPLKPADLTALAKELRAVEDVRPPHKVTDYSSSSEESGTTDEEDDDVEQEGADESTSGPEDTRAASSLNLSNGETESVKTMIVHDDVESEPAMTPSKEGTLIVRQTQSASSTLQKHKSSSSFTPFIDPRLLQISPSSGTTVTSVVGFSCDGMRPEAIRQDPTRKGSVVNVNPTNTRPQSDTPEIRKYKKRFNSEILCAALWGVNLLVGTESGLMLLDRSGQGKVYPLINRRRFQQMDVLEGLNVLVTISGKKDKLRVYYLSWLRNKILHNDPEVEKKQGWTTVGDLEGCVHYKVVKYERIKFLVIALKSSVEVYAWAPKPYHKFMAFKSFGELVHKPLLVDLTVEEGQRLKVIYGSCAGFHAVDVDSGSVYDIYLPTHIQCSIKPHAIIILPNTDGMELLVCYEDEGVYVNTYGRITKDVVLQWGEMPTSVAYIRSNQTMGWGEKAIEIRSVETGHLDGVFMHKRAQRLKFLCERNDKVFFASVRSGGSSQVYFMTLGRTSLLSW
UniProt P49006, sequence (P49006 whole entry, looked up): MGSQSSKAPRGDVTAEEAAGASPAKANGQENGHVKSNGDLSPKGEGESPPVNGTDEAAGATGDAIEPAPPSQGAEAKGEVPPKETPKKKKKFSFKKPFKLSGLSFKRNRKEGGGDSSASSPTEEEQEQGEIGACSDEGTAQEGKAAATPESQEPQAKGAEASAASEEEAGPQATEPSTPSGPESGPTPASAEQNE
UniProt Q8NHS3, sequence (Q8NHS3 whole entry, looked up): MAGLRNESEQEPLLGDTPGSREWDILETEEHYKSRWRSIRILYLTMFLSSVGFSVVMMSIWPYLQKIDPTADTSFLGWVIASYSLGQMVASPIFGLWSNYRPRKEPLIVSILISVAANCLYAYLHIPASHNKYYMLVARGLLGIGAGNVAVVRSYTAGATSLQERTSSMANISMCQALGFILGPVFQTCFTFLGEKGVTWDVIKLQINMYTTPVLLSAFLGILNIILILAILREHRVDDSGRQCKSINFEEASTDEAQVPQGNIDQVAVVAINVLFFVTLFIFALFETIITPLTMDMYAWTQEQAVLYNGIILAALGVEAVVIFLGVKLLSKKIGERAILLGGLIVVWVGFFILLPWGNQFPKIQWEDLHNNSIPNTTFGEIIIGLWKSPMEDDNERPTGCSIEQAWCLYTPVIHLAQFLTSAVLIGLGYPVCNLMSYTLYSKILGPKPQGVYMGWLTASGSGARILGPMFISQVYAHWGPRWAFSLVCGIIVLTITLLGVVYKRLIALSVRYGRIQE
UniProt Q9H6V9, sequence (Q9H6V9 whole entry, looked up): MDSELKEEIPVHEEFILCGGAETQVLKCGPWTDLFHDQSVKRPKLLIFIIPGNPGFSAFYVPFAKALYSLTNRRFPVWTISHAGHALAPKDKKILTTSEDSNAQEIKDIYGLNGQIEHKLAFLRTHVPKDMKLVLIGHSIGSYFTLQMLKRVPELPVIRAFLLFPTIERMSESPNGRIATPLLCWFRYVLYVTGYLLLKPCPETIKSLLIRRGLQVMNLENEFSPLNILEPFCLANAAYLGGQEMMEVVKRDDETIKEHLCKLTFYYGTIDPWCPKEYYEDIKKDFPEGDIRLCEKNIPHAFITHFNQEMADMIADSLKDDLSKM
UniProt Q07666, sequence (Q07666 whole entry, looked up): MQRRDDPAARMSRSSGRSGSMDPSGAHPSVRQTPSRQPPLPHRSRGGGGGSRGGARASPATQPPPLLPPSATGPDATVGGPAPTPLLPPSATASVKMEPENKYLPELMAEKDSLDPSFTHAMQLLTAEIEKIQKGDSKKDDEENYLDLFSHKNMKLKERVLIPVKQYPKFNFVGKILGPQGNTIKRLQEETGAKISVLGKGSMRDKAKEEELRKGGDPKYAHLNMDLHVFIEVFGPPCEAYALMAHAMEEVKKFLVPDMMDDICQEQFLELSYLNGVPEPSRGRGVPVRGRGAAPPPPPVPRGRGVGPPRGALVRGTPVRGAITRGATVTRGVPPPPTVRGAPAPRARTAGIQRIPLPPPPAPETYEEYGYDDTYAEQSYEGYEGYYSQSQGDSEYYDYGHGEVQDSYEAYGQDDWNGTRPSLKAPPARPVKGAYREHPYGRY
UniProt P29966, sequence (P29966 whole entry, looked up): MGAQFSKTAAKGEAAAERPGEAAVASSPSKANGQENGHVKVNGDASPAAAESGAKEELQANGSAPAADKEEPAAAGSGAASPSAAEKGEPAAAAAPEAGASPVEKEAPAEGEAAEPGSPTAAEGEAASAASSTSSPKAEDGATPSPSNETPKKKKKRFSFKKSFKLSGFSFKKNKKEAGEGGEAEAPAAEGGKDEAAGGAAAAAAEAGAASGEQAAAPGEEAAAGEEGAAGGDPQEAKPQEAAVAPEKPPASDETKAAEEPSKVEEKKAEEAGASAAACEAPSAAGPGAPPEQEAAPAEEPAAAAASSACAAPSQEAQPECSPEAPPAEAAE

log2 fold change, inactive:
MCU (UniProt Q8NE86) 0.031
MARCKS (UniProt P29966) 0.004
KDELR2 (UniProt P33947) 0.101
KIF1B isoform 3 (UniProt O60333) 0.041
IPO9 (UniProt Q96P70) 0.037
MAP4K4 isoform 3 (UniProt O95819) -0.019
ITM2B (UniProt Q9Y287) -0.011
LMNB1 (UniProt P20700) -0.01
INPP1 (UniProt P49441) 0.017
LDAH isoform 2 (UniProt Q9H6V9) 0.016
KLHL18 (UniProt O94889) -0.016
MAPK8 isoform 3 (UniProt P45983) -0.038
KPNA1 (UniProt P52294) 0.022
MFSD8 (UniProt Q8NHS3) 0.053
MIEF1 (UniProt L0R8F8) 0.023
KHDRBS1 (UniProt Q07666) 0.189
ILKAP (UniProt Q9H0C8) -0.012
MED25 isoform 3 (UniProt Q71SY5) -0.01
LTV1 (UniProt Q96GA3) 0.09
IGFBP4 (UniProt P22692) 0.147
IL27RA (UniProt Q6UWB1) 0.112
MAPKAPK2 (UniProt P49137) -0.061
MARCKSL1 (UniProt P49006) -0.005
